Test: qHTS profiling of inhibitors of Plasmodium falciparum (DD2) proliferation (acoustic dispense)
Conditions: P. falciparum Dd2 in erythrocytes, SYBR Green DNA, 72 h; at 49.8 µM (top of the series) unless noted
Source text: Plasmodium falciparum is a virulent malarial parasite that kills 1-2 million people worldwide each year. Transmitted by mosquitoes, the sporozoite form of the parasite enters the blood stream to infect hepatocytes, where they become merozoites that infect red blood cells (erythrocytes). Within erythrocytes, merozoites begin a […] cycle of growth and division, after which the parasite is released to infect new red blood cells. Gametocytes, which form within erythrocytes as well, circulate in the bloodstream and are ingested by the mosquito, thereby completing the life cycle. To profile malarial isolates for differential chemical responses and to identify inhibitors of malarial growth, an assay that measures P. falciparum growth and replication within erythrocytes was employed. This assay uses a DNA binding fluorescent dye (SYBR Green) to detect parasite DNA following cell lysis. Because mature erythrocytes lack DNA, only Plasmodium-derived DNA is detected.
The SYBR Green viability assay was adapted from a method described previously (Plouffe et al., 2008). For screening 3 ul culture medium was dispensed into 1536 well black clear bottom plates (Aurora Biotechnologies) using a Multidrop Combi (Thermo Fisher Scientific Inc.), 23 nL of compounds in DMSO were added by an acoustic dispenser (EDC Biosystems), and 5 ul of erythrocytes infected with P. falciparum (0.3% parasitemia, 2.5% hematocrit final concentration) were added. The plates were incubated at 37 C in a humidified incubator in 5% CO2 for 72 h, and 2 ul lysis buffer (20 mM Tris HCl, 10 mM EDTA, 0.16% saponin, 1.6% triton X, 10X SYBR Green I supplied as 10,000X […] by Invitrogen) was added to each well. The plates were mixed for 25 sec with gentle shaking and incubated overnight at room temperature in the dark. The following morning, fluorescence intensity at 485(14) nm excitation and 535(25) nm emission wavelengths was measured on an EnVision (Perkin Elmer) plate reader. Plate reads were normalized relative to the control inhibitor (0.29 uM artemisinin) and vehicle (DMSO) wells present on each plate and then corrected by an algorithm using vehicle-only control plates at the beginning and end of the compound plate stack.

Q: Which parasite growth, lower = inhibition does the source give for `O=C1c2ccccc2-[n+]2ccc3c([nH]c4ccccc43)c21` here?
A: 2.4%

Q: With `CN(C)c1ccc2nc3ccc(=[N+](C)C)cc-3sc2c1` as the molecule, how does the parasite growth, lower = inhibition read?
A: 11.8%

Q: Which parasite growth, lower = inhibition does the source give for `COc1ncnc(NS(=O)(=O)c2ccc(N)cc2)c1OC` here?
A: 114%

Q: With `COc1cc2nc(N3CCCN(C)CC3)nc(NC3CCN(Cc4ccccc4)CC3)c2cc1OC` as the molecule, how does the parasite growth, lower = inhibition read?
A: -0.574%

Q: Which parasite growth, lower = inhibition does the source give for `CC[C@H]1CN2CCc3cc(OC)c(OC)cc3[C@H]2C[C@@H]1C[C@@H]1NCCc2cc(OC)c(OC)cc21` here?
A: 0.111%

Q: Which parasite growth, lower = inhibition does the source give for `CCN(CC)CCCC(C)Nc1ccnc2cc(Cl)ccc12` (stereo not given) here?
A: -0.356%

Q: Which parasite growth, lower = inhibition does the source give for `CC1(CN2CCC(n3c(=O)[nH]c4ccccc43)CC2)OCc2ccccc2-n2cccc21` (stereo not given) here?
A: 12.6%

Q: With `CCC(=O)N1CCN(c2ccc(-n3c(=O)ccc4cnc5ccc(-c6cnc7ccccc7c6)cc5c43)cc2C(F)(F)F)CC1` as the molecule, how does the parasite growth, lower = inhibition read?
A: 3.68%

Q: With `C1CCC(C(CC2CCCCN2)C2CCCCC2)CC1` (stereo not given) as the molecule, how does the parasite growth, lower = inhibition read?
A: 0.0319%

Q: Which parasite growth, lower = inhibition does the source give for `CN([C@@H](Cc1ccc(OS(=O)(=O)c2cccc3cnccc23)cc1)C(=O)N1CCN(c2ccccc2)CC1)S(=O)(=O)c1cccc2cnccc12` here?
A: 0.489%

Q: With `CC(C)C[C@H](NC(=O)[C@H](CCc1ccccc1)NC(=O)CN1CCOCC1)C(=O)N[C@@H](Cc1ccccc1)C(=O)N[C@@H](CC(C)C)C(=O)[C@@]1(C)CO1` as the molecule, how does the parasite growth, lower = inhibition read?
A: 0.838%

Q: Which parasite growth, lower = inhibition does the source give for `CC1(C)N=C(N)N=C(N)N1c1ccc(Cl)cc1` here?
A: 3.98%

Q: For `CCCCN(CCCC)CCC(O)c1cc2c(Cl)cc(Cl)cc2c2cc(C(F)(F)F)ccc12` (stereo not given), which parasite growth, lower = inhibition is on record?
A: -0.281% [at 23.2 µM]

Q: With `CCc1nc(N)nc(N)c1-c1ccc(Cl)cc1` as the molecule, how does the parasite growth, lower = inhibition read?
A: 79.6%

Q: For `C[C@H]1[C@@H](OC(=O)CCC(=O)O)O[C@@H]2O[C@@]3(C)CC[C@@H]4[C@H](C)CC[C@@H]1[C@@]24OO3`, which parasite growth, lower = inhibition is on record?
A: -0.775%

Q: For `NC1CCC(Nc2nc(Nc3ccc(C(=O)N4CCCCC4)cc3)c3ncn(-c4cccc(F)c4)c3n2)CC1` (stereo not given), which parasite growth, lower = inhibition is on record?
A: -0.359%

Q: Which parasite growth, lower = inhibition does the source give for `CC(=NNC(=S)N1CCC1)c1ccccn1` here?
A: -0.523%

Q: Which parasite growth, lower = inhibition does the source give for `CC[C@@]1(O)C[C@H](O[C@H]2C[C@H](N(C)C)[C@H](O[C@H]3C[C@H](O)[C@H](O[C@H]4CCC(=O)[C@H](C)O4)[C@H](C)O3)[C@H](C)O2)c2c(cc3c(c2O)C(=O)c2c(O)cccc2C3=O)[C@@H]1C(=O)OC` here?
A: -1.21%

Q: Which parasite growth, lower = inhibition does the source give for `CCn1nnc2c(N3CCOCC3)nc(-c3ccc(NC(=O)Nc4ccc(C(=O)N5CCN(C)CC5)cc4)cc3)nc21` here?
A: 2.15%

Q: Which parasite growth, lower = inhibition does the source give for `COc1cc([C@@H]2c3cc4c(cc3[C@@H](O[C@@H]3O[C@@H]5CO[C@@H](c6cccs6)O[C@@H]5[C@H](O)[C@@H]3O)[C@H]3COC(=O)[C@H]23)OCO4)cc(OC)c1O` here?
A: -0.345%

Q: With `CC[C@H]1OC(=O)[C@H](C)[C@@H](O[C@H]2C[C@@](C)(OC)[C@@H](O)[C@H](C)O2)[C@H](C)[C@@H](O[C@@H]2O[C@H](C)C[C@H](N(C)C)[C@@H]2O)[C@](C)(O)C[C@@H](C)CN(C)[C@H](C)[C@@H](O)[C@]1(C)O` as the molecule, how does the parasite growth, lower = inhibition read?
A: 9.84%

Q: With `O=C(Nc1cn[nH]c1-c1nc2ccc(CN3CCOCC3)cc2[nH]1)NC1CC1` as the molecule, how does the parasite growth, lower = inhibition read?
A: 0.452%

Q: With `CCOC(=O)[C@H](CCc1ccccc1)N[C@H]1CS[C@H](c2cccs2)CN(CC(=O)O)C1=O` as the molecule, how does the parasite growth, lower = inhibition read?
A: 61.3%

Q: With `CN[C@@H](C)C(=O)N[C@H]1CCCC[C@H]2CC[C@@H](C(=O)N[C@@H](c3ccccc3)c3cn(CCCCc4ccc(CCCCn5cc([C@@H](NC(=O)[C@@H]6CC[C@@H]7CCCC[C@H](NC(=O)[C@H](C)NC)C(=O)N76)c6ccccc6)nn5)cc4)nn3)N2C1=O` as the molecule, how does the parasite growth, lower = inhibition read?
A: 0.728%

Q: For `COc1ccc2cc3[n+](cc2c1OC)CCc1cc2c(cc1-3)OCO2`, which parasite growth, lower = inhibition is on record?
A: -0.889%

Q: With `FC(F)c1nc2ccccc2n1-c1nc(N2CCOCC2)nc(N2CCOCC2)n1` as the molecule, how does the parasite growth, lower = inhibition read?
A: 0.937%

Q: Which parasite growth, lower = inhibition does the source give for `Cc1nc2c(C#N)cccc2n1-c1ccc(C(=O)NC2CC2)s1` here?
A: 2.19%

Q: For `Cc1nc2cnc3ccc(C#Cc4cccnc4)cc3c2n1-c1ccc(C(C)(C)C#N)cc1`, which parasite growth, lower = inhibition is on record?
A: 0.532%

Q: Which parasite growth, lower = inhibition does the source give for `CC(C)Oc1cc(Nc2nc(N[C@@H](C)c3ccc(F)cn3)ncc2Cl)[nH]n1` here?
A: 3.28%

Q: Which parasite growth, lower = inhibition does the source give for `CCCCN(CCCC)CC(O)c1cc(Cl)cc2c1-c1ccc(Cl)cc1C2=Cc1ccc(Cl)cc1` (stereo not given) here?
A: -0.158%

Q: With `COc1ccc(-c2nc(N3CCOCC3)c3sc(CN(C)c4ncc(C(=O)NO)cn4)cc3n2)cn1` as the molecule, how does the parasite growth, lower = inhibition read?
A: 0.651%

Q: Which parasite growth, lower = inhibition does the source give for `CC(C)n1nc(-c2ccc3oc(N)nc3c2)c2c(N)ncnc21` here?
A: -0.0305%

Q: With `O[C@H](c1cc(C(F)(F)F)nc2c(C(F)(F)F)cccc12)[C@H]1CCCCN1` as the molecule, how does the parasite growth, lower = inhibition read?
A: 0.891% [at 23.2 µM]

Q: For `CC[C@H]1OC(=O)[C@H](C)C(=O)[C@H](C)[C@@H](O[C@H]2O[C@H](C)C[C@H](N(C)C)[C@@H]2O)[C@](C)(OC)C[C@@H](C)C(=O)[C@H](C)[C@H]2N(CCCCn3cnc(-c4cccnc4)c3)C(=O)O[C@]12C`, which parasite growth, lower = inhibition is on record?
A: 4.52%

Q: With `CCCCCCOC(=O)C1(O)CC2OC1(C)n1c3ccccc3c3c4c(c5c6ccccc6n2c5c31)C(=O)NC4` (stereo not given) as the molecule, how does the parasite growth, lower = inhibition read?
A: 89.2% [at 1.88 µM]

Q: For `O=C1NC(=O)C(=Cc2ccc3nccc(-c4ccncc4)c3c2)S1`, which parasite growth, lower = inhibition is on record?
A: 0.455%

Q: Which parasite growth, lower = inhibition does the source give for `CO[C@H]1C=CC=C(C)C(=O)NC2=CC(=O)C(NCCN(C)C)=C(C[C@@H](C)C[C@H](OC)[C@@H](O)[C@@H](C)C=C(C)[C@@H]1OC(N)=O)C2=O` here?
A: -1.01%

Q: Which parasite growth, lower = inhibition does the source give for `C[C@H]1Cc2c([nH]c3cc(Cl)c(F)cc23)[C@@]2(N1)C(=O)Nc1ccc(Cl)cc12` here?
A: -0.794%

Q: For `CC(C)[C@H](C(=O)Nc1ccc(C(=O)NO)cc1)c1ccccc1`, which parasite growth, lower = inhibition is on record?
A: 0.408%

Q: With `COc1ccc2nc3cc(Cl)ccc3c(Nc3cc(CN4CCCC4)c(O)c(CN4CCCC4)c3)c2n1` as the molecule, how does the parasite growth, lower = inhibition read?
A: 0.653%
